Screens as filed in PubChem.
NFkB binder: NF-kappa-B p105 (human) binding; P19838; Small molecule microarray, anti-His fluorescence binding; calls only; 17,000 tested, 1.3% active; AID 624139;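 active = spot fluorescence over background significantly raised, with a chance value under 7% in all four replicate spots of the compound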;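 also: probe protein is his-tagged human p50 processed subunit at 1 µg/ml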
p53 mut binder: mutant p53 (human) binding. small molecule microarray binding, anti-GST fluorescence. AID 624136. calls only. 17,000 tested, 0.4% active;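 active = compounds whose four printed spots each glow above background more than chance allows, each with a p-value under 7%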
STAT3 binder: binders of human STAT3. P40763. Small molecule microarray, His-STAT3 binding, anti-His fluorescence. calls only. 17,000 tested, 0.2% active;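 active = compounds whose four printed spots each show fluorescence over background unusually high for their array block, chance value under 7%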
Target sequence (P40763 whole entry, looked up): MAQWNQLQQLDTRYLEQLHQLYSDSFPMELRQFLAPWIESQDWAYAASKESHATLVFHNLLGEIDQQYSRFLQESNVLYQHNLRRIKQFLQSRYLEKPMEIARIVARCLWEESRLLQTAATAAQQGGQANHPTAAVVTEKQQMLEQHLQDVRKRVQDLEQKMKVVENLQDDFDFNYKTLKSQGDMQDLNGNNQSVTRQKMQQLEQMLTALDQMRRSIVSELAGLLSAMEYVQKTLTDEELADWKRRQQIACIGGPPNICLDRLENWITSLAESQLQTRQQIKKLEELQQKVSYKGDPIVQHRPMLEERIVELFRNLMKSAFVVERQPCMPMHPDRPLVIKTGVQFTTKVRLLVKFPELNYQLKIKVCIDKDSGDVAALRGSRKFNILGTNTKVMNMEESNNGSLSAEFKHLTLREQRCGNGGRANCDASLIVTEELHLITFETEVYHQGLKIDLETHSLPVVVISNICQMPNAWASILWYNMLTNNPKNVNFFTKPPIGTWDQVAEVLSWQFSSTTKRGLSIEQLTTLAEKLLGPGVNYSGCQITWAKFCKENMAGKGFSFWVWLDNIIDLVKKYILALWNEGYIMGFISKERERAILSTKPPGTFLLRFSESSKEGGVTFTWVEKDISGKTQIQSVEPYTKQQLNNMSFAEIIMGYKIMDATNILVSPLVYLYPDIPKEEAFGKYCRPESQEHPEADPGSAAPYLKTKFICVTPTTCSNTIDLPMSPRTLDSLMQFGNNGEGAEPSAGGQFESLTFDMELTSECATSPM
c-Myc SMM: binds human c-Myc on microarray. P01106. small molecule microarray, His-c-Myc binding, anti-His fluorescence. calls only. 17,000 tested, 1.5% active. AID 624141;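 active = spot fluorescence over background with P-value below 7% in all four replicate spots, showing protein binding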
Calls only. An excerpt weighted towards active compounds, which were near 2.1% of everything screened.

What do the screens show for `COCC1OC(OC(C)(C)C2CCC3(C)C=C(C4CCC5C4(C)CC(O)C4OC(C(C)(C)OC6OC(CO)C(O)C(O)C6NC(C)=O)CCC45C)CCC3O2)C(NC(C)=O)C(O)C1O` (stereo unspecified)?
NFkB binder: active; p53 mut binder: inactive; STAT3 binder: inactive; c-Myc SMM: active

How did CC(C)CC(NS(=O)(=O)c1cccc2nsnc12)C(=O)O (stereo unspecified) do in these assays?
NFkB binder: active; p53 mut binder: inactive; STAT3 binder: inactive; c-Myc SMM: active

Results for C[C@H](CO)N1C[C@H](C)[C@H](CN(C)C)OCCCC[C@H](C)Oc2ccc(NC(=O)Nc3cccc4ccccc34)cc2C1=O ?
NFkB binder: inactive; p53 mut binder: inactive; STAT3 binder: inactive; c-Myc SMM: inactive

Results for CC(C)NC(=O)Nc1ccc2c(c1)C(=O)N([C@H](C)CO)C[C@@H](C)[C@H](CN(C)Cc1ccccc1)OCCCC[C@@H](C)O2 ?
NFkB binder: inactive; p53 mut binder: inactive; STAT3 binder: inactive; c-Myc SMM: inactive

Results for CC(C)NC(=O)Nc1ccc2c(c1)C(=O)N([C@@H](C)CO)C[C@H](C)[C@@H](CN(C)Cc1ccccc1)OCCCC[C@@H](C)O2 ?
NFkB binder: inactive; p53 mut binder: inactive; STAT3 binder: inactive; c-Myc SMM: active

What do the screens show for `Cc1nn(C(=O)Cn2cc([N+](=O)[O-])cn2)c(C)c1Br`?
NFkB binder: inactive; p53 mut binder: inactive; STAT3 binder: inactive; c-Myc SMM: active

How did C[C@@H]1CCCCO[C@@H](CN(C)C(=O)Nc2cccc3ccccc23)[C@H](C)CN([C@H](C)CO)C(=O)c2cc(NC(=O)Nc3ccc(F)cc3)ccc2O1 do in these assays?
NFkB binder: active; p53 mut binder: inactive; STAT3 binder: inactive; c-Myc SMM: active

What do the screens show for `O=C(CSc1ncccc1C(=O)O)c1cccc([N+](=O)[O-])c1`?
NFkB binder: inactive; p53 mut binder: inactive; STAT3 binder: inactive; c-Myc SMM: active

How did NC(CC(=O)O)c1cccc([N+](=O)[O-])c1 (stereo unspecified) do in these assays?
NFkB binder: inactive; p53 mut binder: inactive; STAT3 binder: inactive; c-Myc SMM: inactive

How did C=CCOC(=O)C1=C[C@H](c2coc3ccccc3c2=O)C[C@H](OCc2ccc(CO)cc2)O1 do in these assays?
NFkB binder: inactive; p53 mut binder: inactive; STAT3 binder: inactive; c-Myc SMM: active

Results for COc1cc(OC)nc(NC(=O)CSc2nc3ccccc3s2)n1 ?
NFkB binder: inactive; p53 mut binder: inactive; STAT3 binder: inactive; c-Myc SMM: inactive

What do the screens show for `COc1ccc(S(=O)(=O)NCCc2ccc(OC)c(OC)c2)cc1C`?
NFkB binder: inactive; p53 mut binder: inactive; STAT3 binder: inactive; c-Myc SMM: inactive

Results for C[C@@H]1CCCCO[C@H](CN(C)C(=O)Nc2ccc(C(F)(F)F)cc2)[C@@H](C)CN([C@H](C)CO)C(=O)c2cc(NS(C)(=O)=O)ccc2O1 ?
NFkB binder: inactive; p53 mut binder: inactive; STAT3 binder: inactive; c-Myc SMM: inactive

What do the screens show for `N#Cc1c(NC(=O)COc2ccc(C(=O)NC3CCCCC3)cc2)sc2c1CCC2`?
NFkB binder: inactive; p53 mut binder: inactive; STAT3 binder: inactive; c-Myc SMM: inactive

Results for N#Cc1cc(C#N)c(SCCN2CCOCC2)nc1N ?
NFkB binder: inactive; p53 mut binder: active; STAT3 binder: inactive; c-Myc SMM: inactive

How did C[C@H]1CCCCO[C@@H](CN(C)CC2CCCCC2)[C@@H](C)CN([C@@H](C)CO)C(=O)c2cc(NC(=O)C3CCCCC3)ccc2O1 do in these assays?
NFkB binder: active; p53 mut binder: inactive; STAT3 binder: inactive; c-Myc SMM: inactive
